Sampled rows, rich in hits. Any-hit rate of the full collection: about 4.1%.
AMA1-RON2 inh = qHTS for Inhibitors of AMA1-RON; Towards Development of Antimalarial Drug Lead: Primary Screen | Plasmodium falciparum AMA1 (3D7) - RON2 peptide interaction | AlphaScreen AMA1-biotinylated RON2 peptide binding | Potency, µM (top dose mostly 58.2 µM), for the others: top-dose activity change, negative = inhibition, usual class: inhibitors | 0.2% of 360,000 active | AID 720542, 2013;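 further: 0% = vehicle wells and -100% = peptide control; nearly all actives have a fitted effect of over 45% in size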
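AMA1 (3D7) with his tag at 25 nM final met compounds first, then biotinylated RON2 peptide at 25 nM; detection used donor plus acceptor beads, 10 µg/mL apiece, read by AlphaScreen after 30 min at room temperature.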
AmpC inh no detg = qHTS Inhibitors of AmpC Beta-Lactamase (assay without detergent) | P00811 | AmpC nitrocefin hydrolysis, absorbance 480 nm, 0.0001% Triton | Potency, µM (highest dose often 57.1 µM), for the others: top-dose activity change, negative = inhibition, hits mostly inhibitors | 0.52% of 330,000 active | AID 485341, 2010;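 further: plate controls were no compound for no effect and no enzyme for full effect; nearly all actives have a fitted effect of over 20% in size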
Target sequence (P00811 whole entry, looked up): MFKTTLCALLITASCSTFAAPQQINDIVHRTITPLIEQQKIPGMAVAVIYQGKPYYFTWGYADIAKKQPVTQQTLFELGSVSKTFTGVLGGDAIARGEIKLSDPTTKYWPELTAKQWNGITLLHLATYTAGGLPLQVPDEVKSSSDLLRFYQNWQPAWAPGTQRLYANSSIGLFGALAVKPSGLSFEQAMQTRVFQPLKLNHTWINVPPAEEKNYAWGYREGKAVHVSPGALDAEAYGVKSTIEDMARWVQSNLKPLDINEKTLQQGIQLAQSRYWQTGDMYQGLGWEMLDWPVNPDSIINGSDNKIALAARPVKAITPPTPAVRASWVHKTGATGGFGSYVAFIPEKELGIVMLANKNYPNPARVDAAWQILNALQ
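AmpC (5.3 nM in the dispensed reagent) in 20 mM phosphate pH 7.0 with 0.01% (detergent screen) or 0.0001% Triton X-100 was preincubated with compounds for 15 min at room temperature. Nitrocefin was then added from an 800 uM solution, and hydrolysis was followed at 480 nm.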
AmpC inh detg = qHTS Inhibitors of AmpC Beta-Lactamase (assay with detergent); P00811; AmpC hydrolysis of nitrocefin, absorbance 480 nm, 0.01% Triton; Potency, µM (highest dose often 114 µM), inactives show at the top dose activity change, negative = inhibition, most hits filed as inhibitors; 0.041% of 370,000 active; AID 485294, 2010;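 further: 0% = no-compound wells and -100% = no-enzyme wells; nearly all actives have a fitted effect of over 25% in size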
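AmpC (5.3 nM in the dispensed reagent) in 20 mM phosphate pH 7.0 with 0.01% (detergent screen) or 0.0001% Triton X-100 was preincubated with compounds for 15 min at room temperature. Nitrocefin was then added from an 800 uM solution, and hydrolysis was followed at 480 nm.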
Sm TGR block = qHTS Assay for the Inhibitors of Schistosoma Mansoni Peroxiredoxins; 3% of 360,000 active; Potency, µM (series often up to 114 µM), for inactives: at the highest dose activity change, negative = inhibition, hits mostly inhibitors; purified TGR, DTNB reduction, TNB absorbance 405 nm; Schistosoma mansoni thioredoxin glutathione reductase (TGR), Q962Y6; further: nearly all actives have a fitted effect of over 60% in size
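Kinetic colorimetric format: TGR-catalysed, NADPH-driven DTNB reduction monitored via TNB absorbance. Enzyme dispensed at 20 nM; compound exposure 15 min at room temperature before reaction start.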
FMDV inh = High Throughput Screening for Foot and Mouth Disease Virus Antivirals; Potency, µM (doses to about 57.9 µM), without a hit: at the highest dose activity change, negative = inhibition, most hits filed as inhibitors; 1.2% of 410,000 active; FMDV antiviral cell-based qHTS; AID 1159524, 2015; calls by dose curve; tested in HEK293T cells; further: read-out not given here; nearly all actives have a fitted effect of over 45% in size
An asterisk follows results filed as active; ? = inconclusive; · = no result shown; [ ] = dose if it differs, or a comment. Unless noted, the call rests on the fitted dose curve; in most records, active means well fitted curve in the direction sought with a large enough effect; inconclusive means small, poorly fitted or top-dose-only effect, or another doubt; inactive means no such curve, though single readings can be large; an effect the other way counts as inactive or inconclusive. Unless noted, on the % scale 0 is the no-effect control and ±100 the full control effect; potency means the concentration at half of the fitted maximal effect.

SMILES | AMA1-RON2 inh | AmpC inh no detg | AmpC inh detg | Sm TGR block | FMDV inh
Cc1c(NC(=O)/C(C#N)=C/c2ccccc2)c(=O)n(-c2ccccc2)n1C | -10% | 83% | 2% | 0% | -25%
CCCCc1ccc(Nc2cc(C)nc(-n3nc(C)cc3C)n2)cc1 | · | · | 13% | -3% | -24%
CCOC(=O)N1CCN(Cc2cc(Cl)c3cccnc3c2O)CC1 | -84% | 109% | -2% | 32µM* | -24%
Cc1[nH]n(-c2ccccc2)c(=O)c1N=Nc1ccc(F)cc1 | -2% | -6% | 2% | 0% | 24%
FC(F)(F)C1=Nc2cccc3cccc(c23)N1 | ? | 8.9µM* | ? | 18µM* | 16µM*
COc1ccc2[nH]cc(CCO)c2c1 | · | · | · | · | -4%
CCOc1ccc(NC(=O)NC(C)c2c(-n3cccc3)sc(C)c2C)cc1 (centres undefined) | · | · | 11% | 7% | 16%
Cc1cc(CNC(=O)c2cnn(-c3nccc(-c4ccc5c(c4)OCO5)n3)c2C2CC2)on1 | · | · | · | · | 30%
N#CC1=C(Nc2ccccc2Cl)SC(c2ccccc2O)NC1=O (centres undefined) | 1% | -31% | 3% | -6% | 26%
COc1ccc(CCNC(=O)c2nc(SCc3ccc(C)cc3)ncc2Cl)cc1OC | · | · | 17% | 2% | ?
O=c1oc2ccccc2c2c1C1O[C@](c3ccsc3)(Cc3ccccc31)O2 | · | 4.5µM* | -11%[22.9 µM] | 11µM* | ·
COc1ccc(-c2cc(OC)c3c(C)oc(C)c3c(=O)c2)cc1OC | -13% | 144% | -3% | 50µM* | -8%
CCOC(=O)N1CCc2c(sc3c2c(=O)n(Cc2ccccc2)c(=O)n3CC(=O)Nc2ccc(C)c(C)c2)C1 | · | · | -3% | -8% | -12%
COc1ccc(CC(=O)Nc2cccc(-c3nnc(-c4ccccc4)o3)c2)cc1OC | -26% | 109% | 0% | 5% | ·
COc1ccccc1NC(=O)CN1C(=O)C(C)(C)c2ccccc21 | · | · | 4% | 11% | -22%
O=c1[nH]c(=S)n(C2CC2)c(O)c1/C=N/Nc1ccccc1 | 28% | 13µM* | -11% | 20µM* | 35%
COc1ccccc1N1CCN(/N=C/C=C\c2ccccc2[N+](=O)[O-])CC1 | 20µM* | 35% | -4% | 10% | -6%
Cc1ccc(NC(=S)NC(=O)C2CCCC2)cc1C | 39% | 3.2µM* | 0% | ? | 29%
Cc1ccccc1/C=N/Nc1ccc(Cl)nn1 | 9% | -32% | -7% | 40µM* | 10%
Oc1c(Br)cc(Br)cc1C=Nc1cccnc1 | 58% | 19% | ? | ? | -18%
COc1ccccc1NC(=O)c1ccc(NC(=O)COC(=O)C2(C)CC2(Cl)Cl)cc1 (centres undefined) | 27% | -27% | -1% | 6% | 35µM*
CCn1c(=O)c([N+](=O)[O-])c(Cl)c2ccccc21 | 21% | -22% | 1% | 0.79µM* | 22µM*
O=c1ccc2nc3ccccc3sc-2c1 | 14µM* | · | · | · | 14%
CCn1c(CC2C(=O)N(C)c3ccccc32)nc2ccccc2c1=O (centres undefined) | · | · | 16% | 1% | -6%
O=C(Nc1cccc(Cl)c1)c1ccccc1 | 15% | -12% | -9% | -1% | 50%
Cc1ccc(Cl)cc1NC(=O)c1sc(-n2nc(C)c(Cc3ccc4c(c3)OCO4)c2C)nc1C | · | · | 14% | -1% | -9%
C=CCn1c(SCC(=O)Nc2ccc(C(=O)O)cc2)nc2sc(C)c(C)c2c1=O | 4% | -39% | -16% | -7% | -18%
Cc1ccc(NC(=O)Cn2c(=O)ccc3cc(S(=O)(=O)N4CCCC4)ccc32)cc1N(C)C | · | · | 2% | 10% | -14%

Compound activity: PubChem, National Center for Advancing Translational Sciences (NCATS)
